{"source": "PubChem BioAssay (Tox21)", "note": "Results filed as inconclusive are left out. Activity calls are given as the source filed them. Calls follow the shape of the dose curve; as a rule, active = well fitted curve in the direction sought with a large enough effect in the signal ratio in the repeat runs (not every such curve was filed as active); inconclusive = weak or mixed curves, or effect the other way; inactive = no such curve, though single readings can be large or run the other way; the % refers to the signal ratio."}
{"target": "Estrogen receptor (Homo sapiens) (UniProt P03372)", "sequence (P03372 whole entry, looked up)": "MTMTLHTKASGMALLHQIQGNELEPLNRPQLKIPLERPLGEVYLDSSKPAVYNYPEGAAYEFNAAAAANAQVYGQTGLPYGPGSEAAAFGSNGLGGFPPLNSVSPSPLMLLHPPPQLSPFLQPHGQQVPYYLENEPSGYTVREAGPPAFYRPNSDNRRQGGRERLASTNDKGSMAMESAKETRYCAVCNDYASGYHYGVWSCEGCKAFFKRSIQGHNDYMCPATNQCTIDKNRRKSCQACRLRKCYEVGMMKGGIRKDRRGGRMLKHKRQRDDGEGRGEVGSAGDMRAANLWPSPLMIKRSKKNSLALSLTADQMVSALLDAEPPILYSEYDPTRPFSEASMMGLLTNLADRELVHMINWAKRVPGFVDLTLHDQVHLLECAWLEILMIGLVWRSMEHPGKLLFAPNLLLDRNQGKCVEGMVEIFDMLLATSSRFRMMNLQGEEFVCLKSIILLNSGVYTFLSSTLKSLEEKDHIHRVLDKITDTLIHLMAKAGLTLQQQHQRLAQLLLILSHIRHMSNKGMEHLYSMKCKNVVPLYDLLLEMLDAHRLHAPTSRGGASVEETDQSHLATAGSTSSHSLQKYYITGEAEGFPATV", "assay": "qHTS assay to identify small molecule antagonists of the estrogen receptor alpha (ER-alpha) signaling pathway (AID 743069)", "details": "HEK293 ER-alpha-UAS-bla, beta-lactamase ratio, antagonist mode; series mostly up to 69.4 µM", "text": "National Center for Advancing Translational Sciences [NCATS]\nNIH Chemical Genomics Center [NCGC]\nU.S. Environmental Protection Agency [EPA]\nNational Institutes of Environmental Health Sciences [NIEHS]\nNational Toxicology Program [NTP]\nU.S. Food and Drug Administration [FDA]\nEstrogen receptor (ER), a nuclear hormone receptor, plays an important role in development, metabolic homeostasis and reproduction. Two subtypes of ER, ER-alpha and ER-beta have similar expression patterns with some uniqueness in both types. Endocrine disrupting chemicals (EDCs) and their interactions with steroid hormone receptors like ER causes disruption of normal endocrine function. To identify the compounds that inhibit ER signaling, an ER-alpha-UAS-bla GripTiteTM cell line (Invitrogen, Carlsbad, CA, USA) containing a beta-lactamase reporter gene under the control of an Upstream Activator Sequence (UAS) stably integrated into HEK293 cells was used to screen the Tox21 10K compound library.\nTox21 Assay Protocol Summary:\nER-alpha-bla cells were cultured in assay medium containing 2% charcoal stripped FBS overnight in the culture flasks before the assay was performed. The cells were dispensed at 5,000 cells/5 uL of assay medium per well into black wall/clear-bottom 1536-well plates using a Multidrop Combi (ThermoFisher Scientific, Waltham, MA) dispenser. After the assay plates were incubated at a 37C and 5% CO2 for 4 hr, 23 nL of compounds dissolved in DMSO, positive controls or DMSO only was transferred to the assay plate by a Pintool station (Kalypsys, San Diego, CA), followed by addition of 1 uL of 17beta-estradiol in assay medium using a Flying Reagent Dispenser (Aurora Discovery, San Diego, CA). The plates were incubated at 37C and 5% CO2 for 18 hr. Then 1 uL of LiveBLAzerTM B/G FRET substrate was added using a Flying Reagent Dispenser, the plates were incubated at room temperature for 2 hours, and fluorescence intensity was measured by an Envision plate reader (PerkinElmer, Shelton, CT)."}
{"smiles": "CCCC(=O)C(C)=O", "outcome": "inactive"}
{"smiles": "Nc1ncnc(Nc2ccccc2)n1", "outcome": "inactive"}
{"smiles": "CN1C(C)(C)CCCC1(C)C", "outcome": "inactive"}
{"smiles": "COC(=O)c1ccccc1C(=O)c1ccc(OCCN2CCCCC2)cc1", "outcome": "inactive"}
{"smiles": "CN1CCN(CC(=O)N2c3ccccc3C(=O)Nc3cccnc32)CC1", "outcome": "inactive"}
{"smiles": "CCCCCCOc1ccccc1C(N)=O", "outcome": "inactive"}
{"smiles": "CN(C)c1ccc(C=O)cc1", "outcome": "inactive"}
{"smiles": "CC(=O)/C=C/C1C(C)=CCC(C)C1(C)C", "note": "(stereo not given)", "outcome": "inactive"}
{"smiles": "Cc1cccc(C)c1OCC(C)N", "note": "(stereo not given)", "outcome": "inactive"}
{"smiles": "O=C1CCCC(=O)O1", "outcome": "inactive"}
{"smiles": "CCCN1C[C@H](CSC)C[C@@H]2c3cccc4[nH]cc(c34)C[C@H]21", "outcome": "inactive"}
{"smiles": "CNS(=O)(=O)CCc1ccc2[nH]cc(C3CCN(C)CC3)c2c1", "outcome": "inactive"}
{"smiles": "Cc1nc2n(c(=O)c1CCN1CCC(c3noc4cc(F)ccc34)CC1)CCC[C@H]2O", "outcome": "inactive"}
{"smiles": "COc1ccc(-c2cc(=O)c3c(O)cc(O[C@@H]4O[C@H](CO[C@@H]5O[C@@H](C)[C@H](O)[C@@H](O)[C@H]5O)[C@@H](O)[C@H](O)[C@H]4O)cc3o2)cc1O", "outcome": "inactive"}
{"smiles": "CC(C)c1ccc2cc(C(C)C)ccc2c1", "outcome": "inactive"}
{"smiles": "O=C(CCN1CCN(CCO)CC1)N1c2ccccc2Sc2ccc(C(F)(F)F)cc21", "outcome": "inactive"}
{"smiles": "CO[C@@H]1[C@@H](OC(N)=O)[C@@H](O)[C@H](Oc2ccc3c(O)c(NC(=O)c4ccc(O)c(CC=C(C)C)c4)c(=O)oc3c2C)OC1(C)C", "outcome": "inactive"}
{"smiles": "COP(=O)(OC)OC(c1ccc(Cl)cc1)P(=O)(OC)OC", "note": "(stereo not given)", "outcome": "inactive"}
{"smiles": "Cc1c(I)c(=O)n(-c2ccccc2)n1C", "outcome": "inactive"}
{"smiles": "O=C(O)Cc1cn(-c2ccccc2)nc1-c1ccc(Cl)cc1", "outcome": "inactive"}
{"smiles": "COC(=O)CCCCCCCC(=O)OC", "outcome": "inactive"}
{"smiles": "COCCOCCOCCOCCO", "outcome": "inactive"}
{"smiles": "O=C(O)c1ccc(Cl)cc1Cl", "outcome": "inactive"}
{"smiles": "NC(CO)C(=O)NNCc1ccc(O)c(O)c1O", "note": "(stereo not given)", "outcome": "inactive"}
{"smiles": "C=C(C)C1CCC(C)(O)CC1", "note": "(stereo not given)", "outcome": "inactive"}
{"smiles": "O=C(Nc1ccc(Cl)c(Cl)c1)C1CC1", "outcome": "inactive"}
{"smiles": "CC1(C)S[C@@H]2[C@H](N=CN3CCCCCC3)C(=O)N2[C@H]1C(=O)O", "outcome": "inactive"}
{"smiles": "O=C(O)c1cc(Cl)cc([N+](=O)[O-])c1Cl", "outcome": "inactive"}
{"smiles": "CCCCOCCOC(=O)COc1nc(Cl)c(Cl)cc1Cl", "outcome": "inactive"}
{"smiles": "CCCCCCCC/C=C\\CCCCCCCC(=O)OCCCC", "outcome": "inactive"}
{"smiles": "N[C@@H](CCC(=O)Nc1ccc([N+](=O)[O-])cc1)C(=O)O", "outcome": "inactive"}
{"smiles": "COc1ccc2c(c1)C(=O)N(CCc1ccc(S(=O)(=O)NC(=O)NC3CCCCC3)cc1)C(=O)C2(C)C", "outcome": "inactive"}
{"smiles": "CC(C)CC(=O)O", "outcome": "inactive"}
{"smiles": "CC(N)C(=O)OC(C)(C)Cc1ccc(Cl)cc1", "note": "(stereo not given)", "outcome": "inactive"}
{"smiles": "CCCCNC1CC(C)(C)NC(C)(C)C1", "outcome": "inactive"}
{"smiles": "CC(=O)CCCCn1c(=O)c2c(ncn2C)n(C)c1=O", "outcome": "inactive"}
{"smiles": "CC(C(=O)O)c1ccc2c(c1)CC(=O)c1ccccc1S2", "note": "(stereo not given)", "outcome": "inactive"}
{"smiles": "CNC(=O)[C@H]1O[C@@H](n2cnc3c(NCc4cc(Cl)ccc4OCc4cc(C)no4)ncnc32)[C@H](O)[C@@H]1N", "outcome": "inactive"}
{"smiles": "CCOC(=O)c1ccc(OC(=O)CCCCCN=C(N)N)cc1", "outcome": "inactive"}
{"smiles": "CCN(C)C(=O)Oc1cccc([C@H](C)N(C)C)c1", "outcome": "inactive"}
